An excerpt weighted towards active compounds, which were near 0.82% of everything screened.
E coli Lon inh = E. coli protease La inhibition. purified E. coli Lon protease, fluorescence polarization. P0A9M0. AID 602123. 0.42% of 360,000 active. inhibition, % at 7.94 µM; in the data active = inhibition above about 13%, passing the limit was not always enough
Target sequence (P0A9M0 whole entry, looked up): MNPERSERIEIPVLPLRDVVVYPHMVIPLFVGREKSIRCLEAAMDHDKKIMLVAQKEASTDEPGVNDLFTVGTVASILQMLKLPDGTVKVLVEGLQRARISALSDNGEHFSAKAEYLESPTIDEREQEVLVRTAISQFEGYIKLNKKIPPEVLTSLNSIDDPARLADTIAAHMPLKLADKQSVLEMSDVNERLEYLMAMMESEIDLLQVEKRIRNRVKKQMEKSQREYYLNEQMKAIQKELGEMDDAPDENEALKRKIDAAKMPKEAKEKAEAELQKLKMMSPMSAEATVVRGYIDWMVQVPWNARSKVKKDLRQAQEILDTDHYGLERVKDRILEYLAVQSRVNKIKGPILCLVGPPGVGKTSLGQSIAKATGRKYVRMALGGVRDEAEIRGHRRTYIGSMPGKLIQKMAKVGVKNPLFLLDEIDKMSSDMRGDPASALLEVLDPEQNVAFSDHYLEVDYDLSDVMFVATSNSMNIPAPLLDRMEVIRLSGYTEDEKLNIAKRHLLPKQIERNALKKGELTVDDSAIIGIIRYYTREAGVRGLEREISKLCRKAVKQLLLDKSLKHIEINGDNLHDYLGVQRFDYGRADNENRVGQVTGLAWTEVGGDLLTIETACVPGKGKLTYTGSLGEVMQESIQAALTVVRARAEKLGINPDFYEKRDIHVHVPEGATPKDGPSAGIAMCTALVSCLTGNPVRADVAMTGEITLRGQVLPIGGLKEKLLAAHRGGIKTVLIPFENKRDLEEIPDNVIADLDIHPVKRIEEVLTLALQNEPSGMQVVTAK
Cardiac RTF inh = cardiac RTF calcium desensitization; 0.12% of 340,000 active; inhibition, % at 7.15 µM; IANBD-labeled cardiac RTF, Ca2+ fluorescence; P19429+P45379;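 active = inhibition above the mean inhibition of all tested compounds plus 3 SD, cut at about 17% in these data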;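 note: assay run at fixed EC70 calcium of 1.6 mM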
cardiac RTF act = increases calcium sensitivity of human cardiac regulated thin filaments; P19429+P45379; IANBD-labeled TnC RTF fluorescence at EC20 calcium; 0% EC20 calcium, 100% full calcium; activation, % at 7.2 µM; 0.24% of 340,000 active;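 active = activation above the mean over all tested compounds plus 3 SD, cut at about 30% in these data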;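 note: rise in fluorescence read as greater calcium sensitivity of cardiac thin filaments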
Keap1-Nrf2 PPI = Keap1-Nrf2 (human) interaction inhibition. Keap1 Kelch-Nrf2 peptide fluorescence polarization, 1536-well. inhibition, % at 9.4 µM. 0.15% of 340,000 active. AID 504523; in the data active = inhibition above about 12%;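 note: human Keap1 Kelch domain with fluorescein labeled Nrf2 9mer peptide probe; higher means more block of Keap1 binding to Nrf2 peptide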
C-LANA FP = KSHV C-LANA DNA binding inhibition | MBP-C-LANA/FAM-LBS DNA binding, fluorescence polarization | inhibition, % at 9 µM | 0.078% of 340,000 active | AID 504423;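 active = highest replicate inhibition at or above 60% at 9 µM, even if other replicates fall short; inactive = all replicates below 60% inhibition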
E coli Lon conf = confirmation of E. coli Lon protease inhibitors; shares compounds with E coli Lon inh; purified E. coli Lon, fluorescence polarization; inhibition, % at 7.94 µM; 31% of 1,400 active; AID 602230; in the data active = inhibition above about 16%
A number is an active result; ! = a repeat was not active.

Screening COc1ccccc1N1CCN(C(=O)c2c(-c3c(F)cccc3Cl)noc2C)CC1 returned E coli Lon inh 21.2, Cardiac RTF inh inactive, cardiac RTF act inactive, Keap1-Nrf2 PPI inactive, C-LANA FP inactive and E coli Lon conf inactive.
Screening Nc1c(C(=O)O)nnn1Cc1ccccc1 returned E coli Lon inh inactive, Cardiac RTF inh inactive, cardiac RTF act inactive, Keap1-Nrf2 PPI inactive and C-LANA FP inactive.
For Cc1ccnc(N2C(=O)c3cccc4c([N+](=O)[O-])ccc(c34)C2=O)c1 the results were E coli Lon inh 53.2, Cardiac RTF inh inactive, cardiac RTF act inactive, Keap1-Nrf2 PPI inactive, C-LANA FP inactive and E coli Lon conf 64.2.
`CCOc1ccccc1NC(=O)Nc1ccc(OC)nc1` gave E coli Lon inh 22, Cardiac RTF inh inactive, cardiac RTF act inactive, Keap1-Nrf2 PPI inactive, C-LANA FP inactive and E coli Lon conf 16.
For CCSc1nnc(-c2cccs2)o1 the results were E coli Lon inh 65, Cardiac RTF inh inactive, cardiac RTF act inactive, Keap1-Nrf2 PPI inactive, C-LANA FP inactive and E coli Lon conf inactive.
COc1cc(OC)nc(Nc2nc(CN)cs2)n1 was read as E coli Lon inh inactive.
O=C(CC1c2ccccc2C=C(c2ccsc2)N1c1ccc(-c2cccnc2)cc1)C1CC1 (stereo unspecified) was read as E coli Lon inh inactive.
For COC(=O)c1c(C(=O)OC)c2n(c1C)Cc1ccccc1C2 the results were E coli Lon inh 123, Cardiac RTF inh inactive, cardiac RTF act inactive, Keap1-Nrf2 PPI inactive, C-LANA FP inactive and E coli Lon conf inactive.
CCCCCCCCN1C(=O)[C@H](CC(=O)NCCCOCCCC)C[C@@]2(C(=O)OCC)CCCC=C12 was read as E coli Lon inh inactive.
Screening O=C(CCN1C(=O)S/C(=C\c2ccccc2)C1=O)Nc1ccc(O)cc1C(=O)O returned E coli Lon inh 19, Cardiac RTF inh inactive, cardiac RTF act inactive, Keap1-Nrf2 PPI inactive, C-LANA FP inactive and E coli Lon conf inactive.
For COc1cc(F)ccc1-c1csc(C(C)(NC(C)=O)c2ccccc2)n1 (stereo unspecified) the results were E coli Lon inh inactive.
COc1ccc2nc(N3CCC(O)CC3)c(C#N)cc2c1 was read as E coli Lon inh inactive, Cardiac RTF inh inactive, cardiac RTF act inactive, Keap1-Nrf2 PPI inactive and C-LANA FP inactive.
`NC(=O)c1sc2nc3c(c(-c4ccco4)c2c1N)CCCC3` gave E coli Lon inh inactive, Cardiac RTF inh inactive, cardiac RTF act inactive, Keap1-Nrf2 PPI inactive and C-LANA FP inactive.
Screening COc1ccc(NC(=O)C2(C)CCN2CC2CCCCC2)cc1OC (stereo unspecified) returned E coli Lon inh inactive.
For CCN1C(=O)c2ccccc2S(=O)c2ccc(C(=O)N3CCCCCC3)cc21 (stereo unspecified) the results were E coli Lon inh 45, Cardiac RTF inh inactive, cardiac RTF act inactive, Keap1-Nrf2 PPI inactive, C-LANA FP inactive and E coli Lon conf inactive.
COc1ccc(NC2CCN(C3CC(=O)N(c4ccc(F)c(Cl)c4)C3=O)CC2)cc1 (stereo unspecified) was read as E coli Lon inh 17, Cardiac RTF inh inactive, cardiac RTF act inactive, Keap1-Nrf2 PPI inactive, C-LANA FP inactive and E coli Lon conf inactive.
Screening Cc1cc(C)c(NC(=O)C2CCN(S(C)(=O)=O)CC2)c(C)c1 returned E coli Lon inh inactive.
For COc1cccc(OC)c1C(=O)NNC(=O)c1cccc(COc2ccc3c(c2)CCC3)c1 the results were E coli Lon inh 14.5, Cardiac RTF inh inactive, cardiac RTF act inactive, Keap1-Nrf2 PPI inactive, C-LANA FP inactive and E coli Lon conf inactive.
Screening O=C(CCCOC(=O)c1ccc(O)cc1O)c1ccc(Br)cc1 returned E coli Lon inh 20, Cardiac RTF inh inactive, cardiac RTF act inactive, Keap1-Nrf2 PPI inactive, C-LANA FP inactive and E coli Lon conf inactive.
For COc1ccc(-c2cc(C(=O)NCc3ccc(F)cc3)[nH]n2)c(C)c1 the results were E coli Lon inh inactive.
